Experimental data reported in PubChem BioAssay (NCI).
About 83,000 compounds went through this panel and 20% of them were active in at least one assay; those are over-represented in the sample as a whole.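 Each cell line was grown in a 96-well plate and treated with one concentration of compound for 48 hours. Values below 10 were considered active.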 Activity calls are given as the source filed them.

Tested on: MDA-MB-468 breast
Test: NCI-60 one-dose screen, 48 h (100 = growth as untreated, 0 = no growth, -100 = all killed)
Conditions: 10 µM unless noted

Structure (SMILES) | growth
O=c1oc2c(cnc3ccccc32)cc1-c1ccsc1 | 85.5% (inactive)
CSC(SC)=C(C#N)c1nc2ccccc2s1 | 43.8% (inactive)
C=C1C(=O)O[C@H]2[C@H]1CC/C(COC(=O)CSCC(=O)OC/C1=C/CC[C@@]3(C)O[C@H]3[C@H]3OC(=O)C(=C)[C@@H]3CC1)=C\CC[C@@]1(C)O[C@@H]21 | -1.97% (active)
CCN(CC)CCCNc1nc(C)cc(Nc2ccc3nc(C)cc(N)c3c2)n1 | 117% (inactive)
CN(C)CCOc1nc2c3ccncc3cc(-c3cccc(Cl)c3)c2c2cnccc12 | 38.3% (inactive)
C=C(C)[C@@H]1CC=C2c3sc(-c4ccc(C)cc4)nc3C[C@@H](C)[C@]2(C)C1 | 108% (inactive)
NC(CCl)=NCCC[C@H](N)C(=O)O | 91.8% (inactive)
COc1cc(NCCCCCNC(C)(C)C)c2ncccc2c1 | -6.36% (active)
Nc1ncc(-c2ccc3ncnc(N4CCc5ccc(Cl)cc54)c3c2)cc1C(F)(F)F | -36% (active)
COc1ccc(Br)c2ccccc12 | 100% (inactive)
Cc1ccc2c(-n3nc(C#N)c(C#N)c3N)cc(=O)[nH]c2c1 | 92.6% (inactive)
COc1ccc(/C=C/c2nc(Nc3cccc(NC(C)=O)c3)c3ccccc3n2)cc1 | 67.1% (inactive)
CC(=O)Nc1nc2c(s1)C1=CC[C@H]3[C@@H]4CC[C@H](C(C)=O)[C@@]4(C)CC[C@@H]3[C@@]1(C)CC2 | 69.7% (inactive)
COc1ccc(/C=N/N=C(/c2ccccc2)c2ccc3nc(-c4ccc(Cl)cc4)[nH]c3c2)cc1 | 70% (inactive)
C[n+]1cccc(NC(=O)c2ccc3ccc4ccc(C(=O)Nc5ccc[n+](C)c5)nc4c3n2)c1 | -15.9% (active)
CC(=O)c1ccc(NCn2nc(-c3ccc(Cl)cc3)oc2=S)cc1 | 100% (inactive)
C=C(C)[C@@H]1CC[C@]2(C(=O)N3CCN(C)CC3)CC[C@]3(C)[C@H](CC[C@@H]4[C@@]5(C)CC[C@H](O)C(C)(C)[C@@H]5CC[C@]43C)[C@@H]12 | -67.3% (active)
c1cc(-c2nnc(SSc3ncnc4nc[nH]c34)o2)ccn1 | -9.07% (active)
COCCn1cc(-c2nc(-c3cc4cccnc4n3C)cs2)c2ccccc21 | -16.1% (active)
COC(=O)CC[C@@H]1O[C@@H](c2ccc(F)cc2)[C@@H](O)[C@H]1O | 96.5% (inactive)

Structure (SMILES) | growth
COc1cc(OC)c(/C=C/c2c3ccccc3cc[n+]2C)c(OC)c1 | -26.5% (active)
O=C(CN1C(=O)S/C(=C\C(Cl)=C\c2ccccc2)C1=O)NCCc1ccc(O)cc1 | 17.3% (inactive)
COc1cc(C)cc(-c2c(-c3cc(N4CC(O)C4)nc(-c4cccnc4)n3)cnn2C)c1 | 80.2% (inactive)
COc1ccc(C2c3sc4c(C)cccc4c3Oc3nc(CC(=O)Nc4ccccc4)[nH]c(=O)c32)cc1 (stereo not given) | 18.6% (inactive)
CC(C)c1cc(C(C)C)c(S(=O)(=O)Oc2ccc(NC(=O)c3ccc(Cl)cc3)cc2)c(C(C)C)c1 | 8.01% (active)
COc1cnc2c(c1)C(=O)c1c-2n(CCCn2ccnc2)c(=O)c2cc(Cl)ccc12 | -11.2% (active)
CCC(C)(C)C1CCC(O)CC1 (stereo not given) | 104% (inactive)
O=C(O)c1cn(C2CC2)c2cc(N3CCN(C(=O)C[n+]4ccccc4)CC3)c(F)cc2c1=O | 107% (inactive)
COc1ccccc1-c1ccc2c(N)c(C(=O)c3ccc4c(c3)OCO4)sc2n1 | 55.1% (inactive)
N#CC1=C(N)Oc2nc[nH]c(=O)c2C1c1cccs1 (stereo not given) | 99.3% (inactive)
COC(=O)[C@]12CC[C@@H](C)[C@H](C)[C@@H]1C1=CC[C@@H]3[C@@]4(C)C[C@@H](OC(=O)c5ccco5)[C@H](O)[C@@](C)(CO)[C@@H]4[C@H](O)C[C@@]3(C)[C@]1(C)CC2 | -89.1% (active)
CC(=O)Nc1ccc2oc(=O)ccc2c1 | 83% (inactive)
Cl[C@@H]1CCO[C@H](c2cc3ccccc3c3ccccc23)C1 | 93.4% (inactive)
COc1ccc(CNc2c3ccccc3nc3ccccc23)c(OC)c1 | 4.83% (active)
Cc1ccc(Nc2ccc(Nc3ccc(C)cc3)c3c2C(=O)c2cccc(O)c2C3=O)cc1 | 83.3% (inactive)
Cc1cc(N/C=c2\sc3ncnn3c2=O)no1 | 101% (inactive)
COc1ccc2cc(-c3nn(-c4ccc(C(=O)O)cc4)cc3CO)ccc2c1 | 109% (inactive)
COc1ccc(Cn2c(Br)c3c(c2-c2cc(OC)c(OC)c(OC)c2)CCc2sc(NC(=O)c4ccc(OC)cc4)nc2-3)cc1 | 98.8% (inactive)
O=C(Nc1ccccc1Cl)Oc1ccc(-c2ccccc2)cc1 | 115% (inactive)
COc1ccc(/C=C/C(=O)c2ccc(-n3cc(CN4CCN(c5cc6c(cc5F)c(=O)c(C(=O)O)cn6C5CC5)CC4)nn3)cc2)cc1 | 26.3% (inactive)
